Data on 69 molecules can be found in ChEMBL document CHEMBL3988442, “University of Dundee, Small-Polar-MMV Screening Library” (2021).

Out of some 48,000 compounds screened, about 13,000 (27%) showed an effect of 50% or more. This is one part of the list.

This assay deals with Wolbachia pipientis. Briefly: Anti-Wolbachia Cell-Based Screen. Format: functional. Set-up: scale not given: in the data most compounds retested in dose-response had high values. Conditions: 5 µM.
As for `C1CCC(CNC2CCSCC2)(N2CCOCC2)CC1`, the “Percent Effect” value is recorded as -18.78%.
As for `O=C(CNC(=O)c1ccc(Cl)cc1)Nc1nccs1`, the “Percent Effect” value was found to be 62.52%.
For the molecule `CN1CCCC[C@@H]2[C@H]1[C@@H](c1ccccc1)CCN2C(=O)c1ccccn1`, the “Percent Effect” value came out at 98.54%.
Regarding `CC(=O)Nc1nc(C(=O)NC(C)c2ccncc2)cs1` (centres undefined), the “Percent Effect” value is -2.068%.
Consider `CCOCc1nc2c(c(NC(CC)c3ccnn3C)n1)CCNCC2` (centres undefined), for which the “Percent Effect” value is given as -1.595%.
Consider `CN1CCOC(CNC(=O)Cc2coc(-c3ccccc3)n2)C1` (centres undefined), for which the “Percent Effect” value turned out to be 107.6%.
Regarding `CNS(=O)(=O)c1ccccc1N1CCN(C(=O)NC(C)C)CC1`, the “Percent Effect” value is on record as -1.761%.
As for `O=C(NCc1ccccc1-n1cccn1)N1CCN2CCCCC2C1` (centres undefined), the “Percent Effect” value is -0.3123%.
With `COc1ccc([C@@H]2CN(C(=O)CCn3cccn3)C[C@H]2NC(C)=O)cc1`, the “Percent Effect” value is given as 10.72%.
For `CCc1nc(C)c([C@H]2CN(C)C[C@@H]2C(=O)NCc2ccccn2)[nH]1`, the “Percent Effect” value was -14.52%.
As for `COc1ccccc1C(=O)Nc1c(F)c(C(=O)N2CCCC2)nn1C`, the “Percent Effect” value was 113.5%.
For `Cc1nn(C)cc1CN1CCCC1c1cccc(Nc2nccs2)n1` (centres undefined) the value was 88.47%; for `Cc1ccccc1CN(C)C(=O)CN1CCOC(Cn2cccn2)C1` (centres undefined), 111%; for `CCn1ccnc1CN1CCN(Cc2ccccn2)CC1C` (centres undefined), -25.03%.
Take `CC(C)Oc1cc(N2CCN(Cc3ccsc3)C(CCO)C2)nc(N)n1` (centres undefined): the “Percent Effect” value is on record as -3.773%.
As to `Cc1ccc(N2C[C@H]3OCC[C@H]3[C@H](C(=O)NCC3CC3)C2)nn1.O=C(O)C(F)(F)F`, the “Percent Effect” value was 0.1783%.
Take `CCOCC1c2c(ncn2C)CCN1C(=O)c1ccoc1` (centres undefined): the “Percent Effect” value was 86.79%.
`Cc1cnn(CC2CCCCN2C(=O)c2cccc3c2OCO3)c1` (centres undefined): the “Percent Effect” value is recorded as -2.775%.
For `CC(C(=O)N1CCc2sccc2C1)N1CCC(N2CCCC2)CC1` (centres undefined) the value was -24.52%; for `O=C1NCCO[C@H]2CN(C(=O)CC3Cc4ccccc4C3)CC[C@@H]12`, -17.08%; for `CN1CCN(C(=O)C[C@@H]2COC[C@H]3CN(c4ccncn4)C[C@@H]23)CC1`, -4.365%.
`CCOC(=O)C1(CCOC)CCCN(Cc2nccn2CC)C1` (centres undefined): the “Percent Effect” value turned out to be -2.653%.
`COCCN1C[C@H]2CC[C@@H]1CN(CC(=O)Nc1ccn(C)n1)C2`: the “Percent Effect” value is reported as 0.2654%.
For `CCOC(=O)[C@]12CCCN(Cc3nccs3)C[C@H]1CN(C(C)=O)C2.O=C(O)C(F)(F)F` the value was 10.79%; for `CCOCC1CN(Cc2cccnc2OC)Cc2cnn(C)c21.O=C(O)C(F)(F)F.O=C(O)C(F)(F)F.O=C(O)C(F)(F)F` (centres undefined), 2.379%; for `O=C(O)C(F)(F)F.O=C(c1cscn1)N1CCCC2(CCN2Cc2cccc(F)c2)C1` (centres undefined), 96.65%.
Regarding `O=C1CC2(CCCCN2C(=O)c2cccs2)CN1CC1CC1` (centres undefined), the “Percent Effect” value came out at 78.16%.
Under `O=C(NC(CC(F)(F)F)c1ccc(Cl)cc1)c1nc(=O)[nH][nH]1` (centres undefined) stands -2.983%; under `Cn1cc(C2CC(=O)NC23CCN(C(=O)c2cccnc2)CC3)cn1.O=C(O)C(F)(F)F` (centres undefined), 11.55%; under `O=C(c1ccco1)N1CCC(n2nc(-c3ccco3)ccc2=O)CC1`, 74.86%.
For the molecule `O=c1[nH]c(NC2CCCC2)nc2nccc(-c3cccs3)c12`, the “Percent Effect” value is recorded as -0.1995%.
In the case of `CC(C)Oc1ncccc1CNC(=O)NC1CCOc2ccccc21` (centres undefined), the “Percent Effect” value was 99.58%.
Turning to `CCc1ccc(CNC(=O)CCNc2ncccn2)s1`, the “Percent Effect” value is 5.252%.
As for `COC[C@@H]1CC[C@H]2[C@H](CCN2S(=O)(=O)c2ccc(F)cc2)O1`, the “Percent Effect” value was 6.066%.
In the case of `c1ccc(-n2ncc(CNCC3CCCN3c3cccnn3)n2)cc1` (centres undefined), the “Percent Effect” value is on record as 8.726%.
Take `CCN(CC)C(=O)[C@@H]1C[C@H](N)CN1C(=O)c1cc2c([nH]c1=O)CCC2`: the “Percent Effect” value came to -7.026%.
Turning to `O=C(c1scc2c1OCCO2)N1CCOC(Cc2ccc(F)cc2)C1` (centres undefined), the “Percent Effect” value is -34.62%.
For `CS(=O)(=O)CCSCc1ccc(Br)c(F)c1` the value was -8.514%; for `O=C(CO[C@@H]1CC[C@H]2[C@H]1OCCN2c1ncccn1)N1CCCC1.O=C(O)C(F)(F)F`, -14.02%.
Under `Cn1cc(C[C@H]2[C@H](N3CCOCC3)CCN2C(=O)c2ccc[nH]2)cn1` stands -3.493%; under `Cc1ccc(C(=O)N(C)CC(=O)NCC(F)(F)F)cn1`, 99.88%.
For `CN(Cc1cn2c(n1)CN(C(=O)C1CCCO1)CC2)Cc1ccco1` (centres undefined), the “Percent Effect” value is 5.5%.
For `COc1ccnc(N2CCCN(C(=O)Cc3ccc(C)s3)CC2)n1`, the “Percent Effect” value is recorded as 128.9%.
With `Cc1ccnc(N2CCCC(c3noc(C(C)C)n3)C2)n1` (centres undefined), the “Percent Effect” value was 19.69%.
On to `Cc1ccc2nc(C3CCCN3Cc3cccc(CCN)c3)[nH]c2c1` (centres undefined), for which the “Percent Effect” value is -6.155%.
As for `CCC(O)C1CCN(C(=O)Nc2nc(-c3ccccc3)ns2)CC1` (centres undefined), the “Percent Effect” value was -13.79%.
`CN1C[C@@H]2CN(C(=O)C3CC=CC3)C[C@@H]2C1=O`: the “Percent Effect” value was -1.664%.
With `CC(C)N(CCO)C(=O)C1CCC(=O)N(Cc2ccc(Cl)cc2)C1` (centres undefined), the “Percent Effect” value is 0.7255%.
For `CCOc1ccc(C(=O)N(C)C)cc1NC(=O)c1ccsc1` the value was 9.824%; for `O=C(CCCc1ccccn1)NCC(O)c1c(F)cccc1F` (centres undefined), 14.04%.
`COCCNc1ccc(CNC(=O)Nc2cn[nH]c2)cc1`: the “Percent Effect” value is -8.085%.
Turning to `CC(C)N1CCC(Cc2cncc(-c3cc(F)ccc3C(=O)O)n2)CC1`, the “Percent Effect” value worked out at 98.45%.
For `C=C(C)CN(CC)C(=O)Nc1ccccc1CN(C)C(C)=O`, the “Percent Effect” value is on record as 4.408%.
For `CCCn1c(SCC(N)=O)nnc1-c1csc2c1CCCC2` the value was 99.65%.
Turning to `CCC(=O)N1CC[C@H](O)[C@@H]1Cc1ccccc1`, the “Percent Effect” value worked out at 99.45%.
For the molecule `COCCN1C(=O)[C@H]2CC[C@@H]1CN(C(=O)Cc1c(F)cccc1Cl)C2`, the “Percent Effect” value is -1.329%.
For `CN1C[C@@H](C(=O)N2CCOCC2)[C@@]2(CCc3ccccc3C(=O)N2)C1` the value was 147.9%.
As to `CS(=O)(=O)N1CCN(C(=O)c2cccc(Cl)c2)CC2(CNC(=O)C2)C1` (centres undefined), the “Percent Effect” value is given as 2.79%.
Turning to `Cc1cc(NCc2cc3n(n2)CCCN(C(=O)N(C)C)C3)ncn1`, the “Percent Effect” value worked out at -7.228%.
On to `Cl.O=C1NCCCCC1NCc1csc(-c2ccc(F)cc2)n1` (centres undefined), for which the “Percent Effect” value is recorded as -5.681%.
In the case of `COC1COC2(CCN(c3ccc(C#N)cc3)CC2)C1.O=C(O)C(F)(F)F` (centres undefined), the “Percent Effect” value is listed as -8.699%.
For the molecule `COc1ccc(NC(=O)CCC(C)C)c(N2CCN(C(C)=O)CC2)n1`, the “Percent Effect” value is on record as -1.669%.
`N#Cc1cccnc1N1CCCC(CO)(CCOc2ccccc2)C1` (centres undefined): the “Percent Effect” value stood at 0.3876%.
Turning to `CC(C)C(=O)NC1CCN(Cc2cccc3c2OCCO3)CC1`, the “Percent Effect” value is recorded as 6.757%.
For `Cc1ccc(C)c(CSc2nnc([C@@H](N)C(C)C)o2)c1.Cl`, the “Percent Effect” value amounted to 118.1%.
For `Cn1cc(CNc2cnn(CC3CCCO3)c2)c(-c2ccncc2)n1` (centres undefined) the value was 4.968%.
`Cc1ccc2oc(=O)n(CCC(=O)N3CCC4(CN(C)C(=O)O4)C3)c2c1` (centres undefined): the “Percent Effect” value stood at 2.838%.
`COCCN(Cc1ccccc1Cl)c1nc(CCN)nc2ccccc12`: the “Percent Effect” value is listed as 116.2%.
For `CCC(C)(C)NC(=O)Nc1nnc(-c2ccccn2)s1`, the “Percent Effect” value is given as -10.26%.
